# Key:
# [1] = biological target: Serine/threonine-protein kinase pim-2 (Homo sapiens) (UniProt Q9P1W9); settings: at 1 µM;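 also: each value is a mean of the inhibition measurements against the kinase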
# [2] = biological target: Serine/threonine-protein kinase pim-3 (Homo sapiens) (UniProt Q86V86); settings: at 0.1 µM
# [3] = biological target: Serine/threonine-protein kinase pim-3 (Homo sapiens) (UniProt Q86V86); settings: at 1 µM
# [4] = biological target: T1, MAP kinase-activated protein kinase 5 (Homo sapiens) (UniProt Q8IW41); settings: at 0.1 µM
# T1 sequence (whole entry): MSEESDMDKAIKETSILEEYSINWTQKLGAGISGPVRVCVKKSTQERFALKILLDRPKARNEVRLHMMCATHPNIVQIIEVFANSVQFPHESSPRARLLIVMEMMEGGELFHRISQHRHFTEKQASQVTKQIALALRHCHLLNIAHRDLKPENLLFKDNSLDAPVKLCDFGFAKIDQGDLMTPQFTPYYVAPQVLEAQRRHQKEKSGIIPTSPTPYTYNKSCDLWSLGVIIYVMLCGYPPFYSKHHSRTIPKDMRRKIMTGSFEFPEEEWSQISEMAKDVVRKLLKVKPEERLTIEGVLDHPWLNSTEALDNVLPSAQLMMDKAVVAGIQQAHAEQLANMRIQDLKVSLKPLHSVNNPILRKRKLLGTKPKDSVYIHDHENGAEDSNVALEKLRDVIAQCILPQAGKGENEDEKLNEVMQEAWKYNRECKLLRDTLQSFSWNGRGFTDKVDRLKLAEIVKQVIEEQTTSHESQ
# [5] = biological target: T1, MAP kinase-activated protein kinase 5 (Homo sapiens); settings: at 1 µM
# [6] = biological target: Serine/threonine-protein kinase SIK1 (Homo sapiens) (UniProt P57059); settings: at 0.1 µM
# [7] = biological target: Serine/threonine-protein kinase SIK1 (Homo sapiens) (UniProt P57059); settings: at 1 µM
# [8] = biological target: Serine/threonine-protein kinase SIK2 (Homo sapiens) (UniProt Q9H0K1); settings: at 0.1 µM
# [9] = biological target: Serine/threonine-protein kinase SIK2 (Homo sapiens) (UniProt Q9H0K1); settings: at 1 µM
# [10] = biological target: T2, Serine/threonine-protein kinase TBK1 (Homo sapiens) (UniProt Q9UHD2); settings: at 0.1 µM
# T2 sequence (whole entry): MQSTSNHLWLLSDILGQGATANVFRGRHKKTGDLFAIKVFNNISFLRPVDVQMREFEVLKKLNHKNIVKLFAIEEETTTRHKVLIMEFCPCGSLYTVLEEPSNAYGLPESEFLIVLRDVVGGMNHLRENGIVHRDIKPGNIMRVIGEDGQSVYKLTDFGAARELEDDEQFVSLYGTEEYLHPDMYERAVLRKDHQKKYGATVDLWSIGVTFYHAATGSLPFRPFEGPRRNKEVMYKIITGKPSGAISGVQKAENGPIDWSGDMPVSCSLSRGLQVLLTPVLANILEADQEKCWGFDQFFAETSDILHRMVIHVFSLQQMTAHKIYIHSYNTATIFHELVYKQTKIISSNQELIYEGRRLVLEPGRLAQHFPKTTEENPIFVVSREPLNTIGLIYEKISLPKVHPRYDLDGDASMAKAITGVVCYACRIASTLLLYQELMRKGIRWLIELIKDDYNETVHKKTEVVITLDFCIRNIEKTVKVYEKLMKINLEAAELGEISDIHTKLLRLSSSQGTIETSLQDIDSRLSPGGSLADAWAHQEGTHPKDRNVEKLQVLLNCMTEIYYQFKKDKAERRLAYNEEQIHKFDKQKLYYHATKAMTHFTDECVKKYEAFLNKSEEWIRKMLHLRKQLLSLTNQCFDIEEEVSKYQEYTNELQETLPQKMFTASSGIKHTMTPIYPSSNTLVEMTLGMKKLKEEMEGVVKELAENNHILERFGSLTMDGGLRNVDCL
# [11] = biological target: T2, Serine/threonine-protein kinase TBK1 (Homo sapiens); settings: at 1 µM
# [12] = biological target: T3, Testis-specific serine/threonine-protein kinase 1 (Homo sapiens) (UniProt Q9BXA7); settings: at 0.1 µM
# T3 sequence (whole entry): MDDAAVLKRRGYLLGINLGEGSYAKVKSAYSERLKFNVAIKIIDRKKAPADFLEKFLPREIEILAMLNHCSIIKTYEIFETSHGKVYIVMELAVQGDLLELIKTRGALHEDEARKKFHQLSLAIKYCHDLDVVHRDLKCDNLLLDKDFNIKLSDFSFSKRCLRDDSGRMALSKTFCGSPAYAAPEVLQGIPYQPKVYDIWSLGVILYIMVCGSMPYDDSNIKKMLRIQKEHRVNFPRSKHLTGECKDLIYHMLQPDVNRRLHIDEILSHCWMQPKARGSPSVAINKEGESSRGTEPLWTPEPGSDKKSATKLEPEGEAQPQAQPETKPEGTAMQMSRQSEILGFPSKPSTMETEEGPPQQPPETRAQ
# [13] = biological target: T3, Testis-specific serine/threonine-protein kinase 1 (Homo sapiens); settings: at 1 µM
# [14] = biological target: T4, Testis-specific serine/threonine-protein kinase 2 (Homo sapiens) (UniProt Q96PF2); settings: at 0.1 µM
# T4 sequence (whole entry): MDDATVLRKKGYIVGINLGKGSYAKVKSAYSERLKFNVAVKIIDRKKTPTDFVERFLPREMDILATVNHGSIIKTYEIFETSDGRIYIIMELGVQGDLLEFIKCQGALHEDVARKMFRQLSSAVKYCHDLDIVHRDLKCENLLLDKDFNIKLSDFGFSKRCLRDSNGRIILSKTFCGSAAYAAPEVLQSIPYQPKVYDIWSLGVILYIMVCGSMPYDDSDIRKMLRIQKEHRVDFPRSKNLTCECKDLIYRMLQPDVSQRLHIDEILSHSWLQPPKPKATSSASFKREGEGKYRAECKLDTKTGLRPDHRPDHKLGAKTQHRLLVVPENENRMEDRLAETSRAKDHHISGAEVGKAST
# [15] = biological target: T4, Testis-specific serine/threonine-protein kinase 2 (Homo sapiens); settings: at 1 µM
# [16] = biological target: Casein kinase I isoform alpha (Homo sapiens) (UniProt P48729); settings: at 0.1 µM
# [17] = biological target: Casein kinase I isoform alpha (Homo sapiens) (UniProt P48729); settings: at 1 µM
# [18] = biological target: Casein kinase I isoform gamma-1 (Homo sapiens) (UniProt Q9HCP0); settings: at 0.1 µM
# [19] = biological target: Casein kinase I isoform gamma-1 (Homo sapiens) (UniProt Q9HCP0); settings: at 1 µM
# [20] = biological target: Casein kinase I isoform gamma-2 (Homo sapiens) (UniProt P78368); settings: at 0.1 µM;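 also: values are mean inhibition figures reported as part of the GSK PKIS dataset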
# Casein kinase I isoform gamma-2 (Homo sapiens), sequence (P78368 whole entry, looked up, canonical isoform): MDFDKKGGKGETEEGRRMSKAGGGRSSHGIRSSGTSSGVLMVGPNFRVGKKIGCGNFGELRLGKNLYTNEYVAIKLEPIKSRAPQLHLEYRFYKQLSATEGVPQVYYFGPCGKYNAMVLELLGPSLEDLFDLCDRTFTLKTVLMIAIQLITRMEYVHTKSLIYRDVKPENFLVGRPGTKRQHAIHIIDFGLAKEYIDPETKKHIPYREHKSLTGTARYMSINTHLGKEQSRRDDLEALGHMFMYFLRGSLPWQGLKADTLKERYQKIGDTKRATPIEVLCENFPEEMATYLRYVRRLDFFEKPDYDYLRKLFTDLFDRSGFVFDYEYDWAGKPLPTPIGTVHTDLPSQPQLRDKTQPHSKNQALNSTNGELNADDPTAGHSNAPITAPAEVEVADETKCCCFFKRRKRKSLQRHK
# Serine/threonine-protein kinase SIK2 (Homo sapiens), sequence (Q9H0K1 whole entry, looked up): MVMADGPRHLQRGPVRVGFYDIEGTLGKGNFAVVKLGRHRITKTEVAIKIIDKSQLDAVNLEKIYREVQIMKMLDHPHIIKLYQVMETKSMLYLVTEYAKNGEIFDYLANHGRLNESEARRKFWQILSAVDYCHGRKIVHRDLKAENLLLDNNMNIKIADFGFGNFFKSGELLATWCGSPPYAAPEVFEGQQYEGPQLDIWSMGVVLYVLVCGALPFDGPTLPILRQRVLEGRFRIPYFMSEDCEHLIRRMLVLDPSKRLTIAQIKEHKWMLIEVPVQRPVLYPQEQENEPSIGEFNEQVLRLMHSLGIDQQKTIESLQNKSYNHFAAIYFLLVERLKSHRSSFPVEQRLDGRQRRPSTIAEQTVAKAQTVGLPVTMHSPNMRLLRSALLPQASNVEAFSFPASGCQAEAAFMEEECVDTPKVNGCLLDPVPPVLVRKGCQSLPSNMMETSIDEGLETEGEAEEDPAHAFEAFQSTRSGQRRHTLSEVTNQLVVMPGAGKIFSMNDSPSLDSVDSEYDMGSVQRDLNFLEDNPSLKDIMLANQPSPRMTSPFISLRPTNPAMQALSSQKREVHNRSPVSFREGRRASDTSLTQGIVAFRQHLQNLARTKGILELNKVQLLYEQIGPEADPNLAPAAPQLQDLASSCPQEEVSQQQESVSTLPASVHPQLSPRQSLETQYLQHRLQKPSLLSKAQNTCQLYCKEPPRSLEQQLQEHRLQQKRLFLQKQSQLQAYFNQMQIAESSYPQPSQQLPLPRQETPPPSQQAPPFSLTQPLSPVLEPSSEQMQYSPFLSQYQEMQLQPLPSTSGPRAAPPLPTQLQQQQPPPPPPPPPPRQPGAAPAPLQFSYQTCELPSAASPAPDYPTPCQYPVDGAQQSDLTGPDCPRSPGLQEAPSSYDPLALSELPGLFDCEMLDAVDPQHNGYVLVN
# Casein kinase I isoform alpha (Homo sapiens), sequence (P48729 2-337 limits assumed): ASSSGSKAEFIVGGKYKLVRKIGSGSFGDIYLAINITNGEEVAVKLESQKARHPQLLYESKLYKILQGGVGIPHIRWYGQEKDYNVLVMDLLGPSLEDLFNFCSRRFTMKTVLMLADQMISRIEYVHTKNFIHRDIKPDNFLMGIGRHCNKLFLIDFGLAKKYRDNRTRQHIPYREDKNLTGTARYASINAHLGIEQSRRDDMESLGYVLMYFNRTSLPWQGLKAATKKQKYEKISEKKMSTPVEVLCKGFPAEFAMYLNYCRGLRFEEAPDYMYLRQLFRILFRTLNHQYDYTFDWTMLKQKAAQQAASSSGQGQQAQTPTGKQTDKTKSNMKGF
# Serine/threonine-protein kinase SIK1 (Homo sapiens), sequence (P57059 whole entry): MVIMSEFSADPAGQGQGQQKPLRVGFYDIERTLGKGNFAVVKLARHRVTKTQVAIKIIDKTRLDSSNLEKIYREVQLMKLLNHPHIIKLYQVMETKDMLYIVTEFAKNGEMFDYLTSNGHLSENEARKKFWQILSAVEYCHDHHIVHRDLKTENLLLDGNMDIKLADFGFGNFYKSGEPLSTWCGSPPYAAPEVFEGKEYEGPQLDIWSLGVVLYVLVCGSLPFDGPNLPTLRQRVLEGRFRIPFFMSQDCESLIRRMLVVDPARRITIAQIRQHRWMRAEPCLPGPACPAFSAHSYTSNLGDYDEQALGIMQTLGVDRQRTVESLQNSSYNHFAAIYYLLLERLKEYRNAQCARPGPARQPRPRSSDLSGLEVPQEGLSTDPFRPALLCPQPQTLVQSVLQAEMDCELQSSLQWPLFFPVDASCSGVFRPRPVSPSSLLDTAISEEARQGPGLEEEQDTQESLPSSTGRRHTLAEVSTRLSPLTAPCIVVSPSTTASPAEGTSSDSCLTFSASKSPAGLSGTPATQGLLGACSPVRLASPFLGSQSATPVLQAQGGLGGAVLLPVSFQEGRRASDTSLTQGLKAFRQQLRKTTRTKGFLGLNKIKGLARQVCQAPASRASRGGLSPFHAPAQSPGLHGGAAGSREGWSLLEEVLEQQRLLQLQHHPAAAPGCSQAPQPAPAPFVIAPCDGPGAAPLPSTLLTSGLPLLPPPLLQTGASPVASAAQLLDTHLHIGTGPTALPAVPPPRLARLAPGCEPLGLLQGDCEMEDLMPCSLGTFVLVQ
# Serine/threonine-protein kinase pim-2 (Homo sapiens), sequence (Q9P1W9 whole entry, looked up): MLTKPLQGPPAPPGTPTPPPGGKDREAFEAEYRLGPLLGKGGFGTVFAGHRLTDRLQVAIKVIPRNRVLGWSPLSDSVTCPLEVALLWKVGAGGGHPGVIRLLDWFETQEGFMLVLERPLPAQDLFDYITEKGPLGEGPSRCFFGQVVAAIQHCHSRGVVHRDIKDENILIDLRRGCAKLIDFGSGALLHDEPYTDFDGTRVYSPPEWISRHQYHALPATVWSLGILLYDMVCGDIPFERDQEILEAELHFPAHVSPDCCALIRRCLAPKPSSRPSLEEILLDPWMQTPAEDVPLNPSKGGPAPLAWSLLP
# Casein kinase I isoform gamma-1 (Homo sapiens), sequence (Q9HCP0 whole entry, looked up, canonical isoform): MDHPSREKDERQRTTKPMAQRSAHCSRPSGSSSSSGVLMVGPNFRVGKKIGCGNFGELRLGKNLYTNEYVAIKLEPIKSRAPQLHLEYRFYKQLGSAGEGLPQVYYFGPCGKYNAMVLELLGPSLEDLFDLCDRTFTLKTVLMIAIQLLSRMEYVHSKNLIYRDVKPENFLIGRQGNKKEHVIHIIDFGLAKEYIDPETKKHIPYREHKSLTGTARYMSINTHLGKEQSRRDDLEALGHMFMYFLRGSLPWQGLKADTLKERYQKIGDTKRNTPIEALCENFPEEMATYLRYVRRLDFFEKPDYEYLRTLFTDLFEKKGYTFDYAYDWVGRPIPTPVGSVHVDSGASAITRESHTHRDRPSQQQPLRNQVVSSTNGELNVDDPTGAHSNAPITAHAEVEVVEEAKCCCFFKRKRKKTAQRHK
SMILES,inhibition [1] [%],inhibition [2] [%],inhibition [3] [%],inhibition [4] [%],inhibition [5] [%],inhibition [6] [%],inhibition [7] [%],inhibition [8] [%],inhibition [9] [%],inhibition [10] [%],inhibition [11] [%],inhibition [12] [%],inhibition [13] [%],inhibition [14] [%],inhibition [15] [%],inhibition [16] [%],inhibition [17] [%],inhibition [18] [%],inhibition [19] [%],inhibition [20] [%]
Fc1ccc(-c2ncn(C3CCNCC3)c2-c2ccnc(Oc3ccc(F)c(F)c3)n2)cc1,-3.35,-1.04,-0.06,1.47,1.56,1.72,7.15,0.78,8.24,2.13,5.03,1.98,3.01,0.64,1.42,4.09,15.4,0.31,2.33,-0.65
CCc1cccc(CC)c1/C=C/c1cncc(C(=O)NC)c1,-0.07,-0.9,-2.15,0.86,-0.1,0.91,6.26,1.69,-1.33,0.14,1.52,1.47,0.1,1.86,-3.19,2.53,6.21,2.66,5.44,1.49
O=C1Nc2ccccc2/C1=C/Nc1ccc(-n2cncn2)cc1,2.25,1.36,4.7,1.63,4.02,5.8,9.8,3.09,11.6,6.41,17.3,4.37,7.35,3.01,5.54,3.79,10.3,4.33,7.11,3.66
COc1cc2ncn(-c3cc(OCCc4ccccc4)c(C(N)=O)s3)c2cc1OC,0.47,-1.48,-2.48,0.21,-0.58,3.59,9.48,1.23,3.75,0.96,22.3,1.85,2.26,-0.18,-0.8,2.37,3.77,3.01,5.65,2.92
N#Cc1ccc(Oc2nccc(-c3c(-c4ccc(F)cc4)ncn3C3CCNCC3)n2)cc1,0.58,0.29,0.8,1.34,1.48,5.1,7.69,2.82,9.93,1.69,3.03,3.77,4.18,1.71,4.59,4.15,10.1,3.79,5.9,3.52

# Source: ChEMBL document CHEMBL1961873, “Compounds: GSK PKIS; Assays: Nanosyn kinase panel” (2012)
